# Laboratory results published in paper PMC11006913.
# Numbering of substitutions follows the chain as printed.
# Assays:
# Test in all cases: PBM; 200 nM protein, PBS
# Settings in all cases: dsDNA, one strand shown
# SIX6 [1] = biological target: T1, SIX6 (Homo sapiens, UniProt O95475 114-200, L167I)
# T1 sequence: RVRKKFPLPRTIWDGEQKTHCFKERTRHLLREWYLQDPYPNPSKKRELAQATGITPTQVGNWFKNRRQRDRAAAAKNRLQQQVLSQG
# SIX6 [2] = biological target: T2, SIX6 (Homo sapiens, UniProt O95475 114-200, L143V)
# T2 sequence: T1 sequence with L30V, I54L
# SIX6 [3] = biological target: T3, SIX6 (Homo sapiens, UniProt O95475 114-200, H141N)
# T3 sequence: T1 sequence with H28N, I54L
# SIX6 [4] = biological target: T4, SIX6 (Homo sapiens, UniProt O95475 114-200, T165P)
# T4 sequence: T1 sequence with T52P, I54L
# SIX6 [5] = biological target: T5, SIX6 (Homo sapiens, UniProt O95475 114-200, L167M)
# T5 sequence: T1 sequence with I54M
# SIX6 [6] = biological target: T6, SIX6 (Homo sapiens, UniProt O95475 114-200, L143M)
# T6 sequence: T1 sequence with L30M, I54L
# SIX6 [7] = biological target: T7, SIX6 (Homo sapiens, UniProt O95475 114-200, L143I)
# T7 sequence: T1 sequence with L30I, I54L
# SIX6 [8] = biological target: T8, SIX6 (Homo sapiens, UniProt O95475 114-200, T165G)
# T8 sequence: T1 sequence with T52G, I54L
# SIX6 [9] = biological target: T9, SIX6 (Homo sapiens, UniProt O95475 114-200, T139Q)
# T9 sequence: T1 sequence with T26Q, I54L
# SIX6 [10] = biological target: T10, SIX6 (Homo sapiens, UniProt O95475 114-200, T165A)
# T10 sequence: T1 sequence with T52A, I54L
# SIX6 [11] = biological target: T11, SIX6 (Homo sapiens, UniProt O95475 114-200, L167V)
# T11 sequence: T1 sequence with I54V
# SIX6 [12] = biological target: T12, SIX6 (Homo sapiens, UniProt O95475 114-200)
# T12 sequence: T1 sequence with I54L
# SIX6 [13] = biological target: T13, SIX6 (Homo sapiens, UniProt O95475 114-200, T165I)
# T13 sequence: T1 sequence with T52I, I54L
Sequence,binding signal (SIX6 [1]),binding signal (SIX6 [2]),binding signal (SIX6 [3]),binding signal (SIX6 [4]),binding signal (SIX6 [5]),binding signal (SIX6 [6]),binding signal (SIX6 [7]),binding signal (SIX6 [8]),binding signal (SIX6 [9]),binding signal (SIX6 [10]),binding signal (SIX6 [11]),binding signal (SIX6 [12]),binding signal (SIX6 [13])
ATACCCAT,"10.6 upbm affinity estimate (log intensity, higher = more binding, comparable within an allelic series)","10.1 upbm affinity estimate (log intensity, higher = more binding, comparable within an allelic series)","10.6 upbm affinity estimate (log intensity, higher = more binding, comparable within an allelic series)","9.74 upbm affinity estimate (log intensity, higher = more binding, comparable within an allelic series)","10.4 upbm affinity estimate (log intensity, higher = more binding, comparable within an allelic series)","10.6 upbm affinity estimate (log intensity, higher = more binding, comparable within an allelic series)","10.1 upbm affinity estimate (log intensity, higher = more binding, comparable within an allelic series)","10.7 upbm affinity estimate (log intensity, higher = more binding, comparable within an allelic series)","10.8 upbm affinity estimate (log intensity, higher = more binding, comparable within an allelic series)","10.5 upbm affinity estimate (log intensity, higher = more binding, comparable within an allelic series)","10.4 upbm affinity estimate (log intensity, higher = more binding, comparable within an allelic series)","10.6 upbm affinity estimate (log intensity, higher = more binding, comparable within an allelic series)","10.4 upbm affinity estimate (log intensity, higher = more binding, comparable within an allelic series)"
ATGATACC,"11.6 upbm affinity estimate (log intensity, higher = more binding, comparable within an allelic series)","10.5 upbm affinity estimate (log intensity, higher = more binding, comparable within an allelic series)","11.6 upbm affinity estimate (log intensity, higher = more binding, comparable within an allelic series)","9.82 upbm affinity estimate (log intensity, higher = more binding, comparable within an allelic series)","11 upbm affinity estimate (log intensity, higher = more binding, comparable within an allelic series)","11.3 upbm affinity estimate (log intensity, higher = more binding, comparable within an allelic series)","10.6 upbm affinity estimate (log intensity, higher = more binding, comparable within an allelic series)","11.7 upbm affinity estimate (log intensity, higher = more binding, comparable within an allelic series)","11.5 upbm affinity estimate (log intensity, higher = more binding, comparable within an allelic series)","11.6 upbm affinity estimate (log intensity, higher = more binding, comparable within an allelic series)","11.4 upbm affinity estimate (log intensity, higher = more binding, comparable within an allelic series)","11.4 upbm affinity estimate (log intensity, higher = more binding, comparable within an allelic series)","11.3 upbm affinity estimate (log intensity, higher = more binding, comparable within an allelic series)"
GAGTATCA,"11.2 upbm affinity estimate (log intensity, higher = more binding, comparable within an allelic series)","10.2 upbm affinity estimate (log intensity, higher = more binding, comparable within an allelic series)","11.3 upbm affinity estimate (log intensity, higher = more binding, comparable within an allelic series)","9.54 upbm affinity estimate (log intensity, higher = more binding, comparable within an allelic series)","10.6 upbm affinity estimate (log intensity, higher = more binding, comparable within an allelic series)","10.9 upbm affinity estimate (log intensity, higher = more binding, comparable within an allelic series)","10.3 upbm affinity estimate (log intensity, higher = more binding, comparable within an allelic series)","11.3 upbm affinity estimate (log intensity, higher = more binding, comparable within an allelic series)","11.2 upbm affinity estimate (log intensity, higher = more binding, comparable within an allelic series)","11.2 upbm affinity estimate (log intensity, higher = more binding, comparable within an allelic series)","11 upbm affinity estimate (log intensity, higher = more binding, comparable within an allelic series)","10.9 upbm affinity estimate (log intensity, higher = more binding, comparable within an allelic series)","11.1 upbm affinity estimate (log intensity, higher = more binding, comparable within an allelic series)"
ATGATACA,"11.3 upbm affinity estimate (log intensity, higher = more binding, comparable within an allelic series)","10.5 upbm affinity estimate (log intensity, higher = more binding, comparable within an allelic series)","11.3 upbm affinity estimate (log intensity, higher = more binding, comparable within an allelic series)","9.98 upbm affinity estimate (log intensity, higher = more binding, comparable within an allelic series)","10.8 upbm affinity estimate (log intensity, higher = more binding, comparable within an allelic series)","11.1 upbm affinity estimate (log intensity, higher = more binding, comparable within an allelic series)","10.5 upbm affinity estimate (log intensity, higher = more binding, comparable within an allelic series)","11.3 upbm affinity estimate (log intensity, higher = more binding, comparable within an allelic series)","11.2 upbm affinity estimate (log intensity, higher = more binding, comparable within an allelic series)","11.2 upbm affinity estimate (log intensity, higher = more binding, comparable within an allelic series)","11.1 upbm affinity estimate (log intensity, higher = more binding, comparable within an allelic series)","11.1 upbm affinity estimate (log intensity, higher = more binding, comparable within an allelic series)","11.1 upbm affinity estimate (log intensity, higher = more binding, comparable within an allelic series)"
CGTATCAC,"11.2 upbm affinity estimate (log intensity, higher = more binding, comparable within an allelic series)","10.3 upbm affinity estimate (log intensity, higher = more binding, comparable within an allelic series)","11.3 upbm affinity estimate (log intensity, higher = more binding, comparable within an allelic series)","9.61 upbm affinity estimate (log intensity, higher = more binding, comparable within an allelic series)","10.6 upbm affinity estimate (log intensity, higher = more binding, comparable within an allelic series)","11 upbm affinity estimate (log intensity, higher = more binding, comparable within an allelic series)","10.4 upbm affinity estimate (log intensity, higher = more binding, comparable within an allelic series)","11.3 upbm affinity estimate (log intensity, higher = more binding, comparable within an allelic series)","11.3 upbm affinity estimate (log intensity, higher = more binding, comparable within an allelic series)","11.2 upbm affinity estimate (log intensity, higher = more binding, comparable within an allelic series)","11 upbm affinity estimate (log intensity, higher = more binding, comparable within an allelic series)","11 upbm affinity estimate (log intensity, higher = more binding, comparable within an allelic series)","11.1 upbm affinity estimate (log intensity, higher = more binding, comparable within an allelic series)"
GGTATCAC,"11.6 upbm affinity estimate (log intensity, higher = more binding, comparable within an allelic series)","10.5 upbm affinity estimate (log intensity, higher = more binding, comparable within an allelic series)","11.6 upbm affinity estimate (log intensity, higher = more binding, comparable within an allelic series)","9.55 upbm affinity estimate (log intensity, higher = more binding, comparable within an allelic series)","10.9 upbm affinity estimate (log intensity, higher = more binding, comparable within an allelic series)","11.2 upbm affinity estimate (log intensity, higher = more binding, comparable within an allelic series)","10.6 upbm affinity estimate (log intensity, higher = more binding, comparable within an allelic series)","11.8 upbm affinity estimate (log intensity, higher = more binding, comparable within an allelic series)","11.6 upbm affinity estimate (log intensity, higher = more binding, comparable within an allelic series)","11.6 upbm affinity estimate (log intensity, higher = more binding, comparable within an allelic series)","11.4 upbm affinity estimate (log intensity, higher = more binding, comparable within an allelic series)","11.3 upbm affinity estimate (log intensity, higher = more binding, comparable within an allelic series)","11.4 upbm affinity estimate (log intensity, higher = more binding, comparable within an allelic series)"
